S1P4 antag: S1P4 receptor antagonists, primary screen, cell-based | Sphingosine 1-phosphate receptor 4 (Homo sapiens), O95977 | S1P4-expressing cells, antagonist mode, reporter read-out | inhibition, % at 4.98 µM | hit rate 0.26% among 220,000 | AID 1510, 2009; in the data active = inhibition above about 29%;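 note: 0% = wells stimulated with agonist and 100% = vehicle wells without agonist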
Target sequence (O95977 whole entry, looked up): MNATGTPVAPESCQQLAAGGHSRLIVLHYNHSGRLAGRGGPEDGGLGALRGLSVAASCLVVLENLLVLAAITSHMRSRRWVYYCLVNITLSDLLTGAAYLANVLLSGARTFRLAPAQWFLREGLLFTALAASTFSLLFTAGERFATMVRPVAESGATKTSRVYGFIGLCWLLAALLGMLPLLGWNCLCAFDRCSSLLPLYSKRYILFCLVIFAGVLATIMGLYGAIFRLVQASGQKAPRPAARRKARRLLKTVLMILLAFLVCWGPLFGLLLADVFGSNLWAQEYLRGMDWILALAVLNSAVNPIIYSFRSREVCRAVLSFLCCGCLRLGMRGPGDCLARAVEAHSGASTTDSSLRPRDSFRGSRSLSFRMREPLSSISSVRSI
EP2 mod: EP2 receptor modulators, cAMP readout, primary screen, cell-based, HTRF cAMP, PGE2 stimulation | Prostaglandin E2 receptor EP2 subtype (Homo sapiens), P43116 | EP2-expressing cells, cAMP HTRF FRET, PGE2 co-stimulation | induction, % at 25 µM | hit rate 0.83% among 260,000 | AID 940, 2007;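 active = compounds whose cAMP rise, as percent of the full-agonist control response, exceeds 60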;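 note: rat C6 glioma line stably carrying human EP2 under a CMV promoter; the protocol text gives 20 µM as final concentration; 100% = response of wells given 1 µM PGE2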
S1P4 agonist: S1P4 receptor agonists, primary screen, cell-based; S1P4-expressing cell line, agonist reporter assay; activation, % at 4.98 µM; hit rate 0.35% among 220,000; AID 1509, 2009; in the data active = activation above about 11%;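 note: 0% = DMSO vehicle and 100% = reference agonist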
S1P3 antag: S1P3 receptor antagonists, primary screen, cell-based; hit rate 0.27% among 170,000; CHO S1P3 NFAT-BLA reporter, FRET fluorescence, antagonist mode; inhibition, % at 4.98 µM; Sphingosine 1-phosphate receptor 3 (Homo sapiens), Q99500;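 active = inhibition above the plate cutoff, the mean inhibition of test wells on that plate plus 3 SD, cut at about 28% in these data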;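 note: cells challenged with S1P at its EC80 of 0.8 µM; blue over green emission ratio from cleaved BLA substrate after 4 h stimulation; 0% = S1P-stimulated wells and 100% = unstimulated DMSO-only wells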
PGE2 EP2 inh: human EP2 receptor antagonists, primary screen, TR-FRET cAMP, C6 glioma cells; hit rate 0.52% among 260,000; C6 glioma cells expressing human EP2; cells stimulated with saturating PGE2; inhibition, % at 25 µM; AID 1422, 2008; Prostaglandin E2 receptor EP2 subtype (Homo sapiens), P43116;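 active = percent inhibition above 40 after rounding to a whole number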;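 note: rat C6 glioma host cells with rolipram phosphodiesterase inhibitor present; the protocol text gives 20 µM as final concentration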
* marks the source's active call; other numbers are inactive results; x = no result shown; ! = a repeat was not active. Sampled rows, rich in hits. Any-hit rate of the full collection: about 2%.

SMILES	S1P4 antag	EP2 mod	S1P4 agonist	S1P3 antag	PGE2 EP2 inh
COC(=O)C1=CN(C2CC2)C=C(C(=O)OC)C1c1ccc(C(F)(F)F)cc1	-4	49	2	-11	5
COCCCN(C(=O)c1cccs1)c1nc(-c2ccc(OC)cc2)cs1	x	46	x	x	9
CC[n+]1c(C)n(CCCS(=O)(=O)[O-])c2cc(-c3ccccc3)ccc21	x	-7	x	x	10
COc1ccc(N2CCN(C(c3ccc(N(C)C)cc3)c3nnnn3C(C)C)CC2)cc1 (centres undefined)	x	-2	x	x	11
N#CC1c2ccccc2C=CN1C(=O)c1ccccc1 (centres undefined)	12	-1	-2	0	2
COCCN(C(=O)c1ccc(Cl)cc1)c1nnc(-c2ccncc2)s1	x	24	x	x	14
CCOc1ccccc1-c1n[nH]c(=S)o1	-3	41	0	x	40*
Cc1ccc2[nH]c(=O)c(C(c3nnnn3C3CCCC3)N3CCC(O)CC3)cc2c1 (centres undefined)	x	-10	x	x	14
Clc1ccc(OCCN2CCN(c3ncnc4sccc34)CC2)cc1	-15	1	-2	64*	3
Oc1ccc2ccccc2c1CN(Cc1c(O)ccc2ccccc12)C1CCCCC1	x	-12	x	x	55*
COCCn1c(COc2ccc(Cl)cc2)nnc1SCC(=O)OC	x	-39	x	x	11
COc1ccc(-c2cc(C(F)(F)F)c(C#N)c(SCCC(=O)O)n2)cc1	x	-7	x	x	9
COc1ccc2[nH]c3c(C)c4ccncc4c(C)c3c2c1	-93	-46	4	-15	87*
Oc1ccc(Cl)cc1C1=Nc2ccccc2N=C(c2ccco2)C1	5	26	2	x	27
O=C1C=CC(=O)N1CCCCCCN1C(=O)C=CC1=O	79*	-1	0	5	135*
COc1ccc(C(O)CN2CCC3(CC2)CC(O)c2ccc(OC)cc2O3)cc1 (centres undefined)	x	-66	x	x	8
COC(=O)c1ccccc1NC(=O)CSc1nc(C)cc(C)n1	12	-20	-2	9	5
CC1=c2c(oc3cc(O)c(Nc4c(C)cc(O)cc4O)c(C)c23)=CC(=O)C1=Nc1c(C)cc(O)cc1O	x	-7	x	x	53*
COc1ccc(N=c2oc3cc(O)ccc3cc2C(=O)Nc2ccccn2)cc1OC	-5	-84	2	-26	43*
Cc1ccc(S(=O)(=O)NCC(C)NC(=O)CN2CCCCC2)cc1 (centres undefined)	x	-13	x	x	9
COc1cc(/C=C2/C(=O)c3cccc([N+](=O)[O-])c3C2=O)c(Br)cc1O	6	-96	-1	5	49*
CCN(CC)c1c(-c2ccccc2)c2cc(C)ccc2[nH]c1=O	-7	61*	1	-28	10
OC(c1cc(-c2ccc(C(F)(F)F)cc2)nc(C(F)(F)F)c1)C1CCCCN1 (centres undefined)	25	-30	5	-1	54*
COC(=O)c1ccccc1Nc1ccccc1	-2	64*	0	-5	9
COc1ccc2c(c1)cc(C)c1nn(CC(N)=O)c(=O)n12	x	84*	x	x	14
SMILES	S1P4 antag	EP2 mod	S1P4 agonist	S1P3 antag	PGE2 EP2 inh
COc1ccc(C2C(C#N)=C(N)Oc3c2ccc(=O)c2c(C)oc(C)c32)cc1 (centres undefined)	x	12	x	x	9
Cc1cccc(C)c1NC(=O)COC(=O)c1cccnc1	0	2	3	-1	3
CCc1nc(N2CCCCC2C)c2oc3ccccc3c2n1 (centres undefined)	-14	48	1	16	3
CC(C)C1C(C#N)=C(N)Oc2n[nH]c(-c3ccc4ccccc4c3)c21 (centres undefined)	-10	-33	2	x	133*
CNC(=O)NC(=O)C(C)OC(=O)c1c2c(nc3ccccc13)/C(=C/c1cccs1)CC2 (centres undefined)	10	10	1	19	9
Cc1ccc(C)c(N(C(=O)c2csnn2)C(C(=O)NC(C)(C)C)c2ccncc2)c1 (centres undefined)	x	16	x	x	9
Cc1cc(C)c(C(=O)/C=C/c2ccc(C(C)C)cc2)c(=O)[nH]1	16	3	0	x	83*
CC1(C)Cc2ccccc2C(C(=O)Nc2ccccc2Cl)N1 (centres undefined)	x	63*	x	x	10
CN1CCN(CCCNC(=O)c2ccc(/C=C3/Sc4ccccc4N(Cc4cccc(Cl)c4)C3=O)cc2)CC1	-9	-1	1	3	14

Compound activity (PubChem)
